tim10-1 inh = growth inhibitors of tim10-1 mutant yeast, primary screen, luminescence, uHTS | S. cerevisiae tim10-1 ts strain growth, BacTiter-Glo, 24 h | inhibition, % at 20 µM | 330,000 compounds, 2.2% hits | AID 463190, 2010;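 active = inhibition of at least 40%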;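 note: mutant grown at 25 °C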
SKKanGAS inh = S. pyogenes SKKanGAS growth inhibitors in kanamycin, primary screen, streptokinase expression inhibitor project, SKKanGAS strain, BacTiter-Glo luminescence; AID 1662, 2009; 6 h; inhibition, % at 7.5 µM; 300,000 compounds, 1.3% hits;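 active = mean replicate score, as percent of positive control median, at least 50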;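 note: strain carries kanamycin resistance gene driven by streptokinase promoter and grows in 40 µg/ml kanamycin; loss of luminescence reflects streptokinase promoter inhibition or plain growth inhibition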
tim23-1 inh = growth inhibitors of tim23-1 mutant yeast, primary screen, luminescence, uHTS | S. cerevisiae tim23-1 growth, BacTiter-Glo luminescence, 24 h | inhibition, % at 20 µM | 330,000 compounds, 1.3% hits | AID 463212, 2010;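 active = growth inhibition of the mutant yeast at or above 50%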;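 note: temperature-sensitive mutant grown at 25 °C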
ATG4B inh = ATG4B protease inhibitors, primary screen, biochemical, fluorescence, uHTS. AID 504462, 2011. inhibition, % at 8.33 µM. Cysteine protease ATG4B (Homo sapiens), Q9Y4P1. 340,000 compounds, 0.51% hits. ATG4B cleavage of LC3-PLA2, NBD-HPC fluorescence, 1 h; in the data active = inhibition above about 40%
Target sequence (Q9Y4P1 whole entry, looked up): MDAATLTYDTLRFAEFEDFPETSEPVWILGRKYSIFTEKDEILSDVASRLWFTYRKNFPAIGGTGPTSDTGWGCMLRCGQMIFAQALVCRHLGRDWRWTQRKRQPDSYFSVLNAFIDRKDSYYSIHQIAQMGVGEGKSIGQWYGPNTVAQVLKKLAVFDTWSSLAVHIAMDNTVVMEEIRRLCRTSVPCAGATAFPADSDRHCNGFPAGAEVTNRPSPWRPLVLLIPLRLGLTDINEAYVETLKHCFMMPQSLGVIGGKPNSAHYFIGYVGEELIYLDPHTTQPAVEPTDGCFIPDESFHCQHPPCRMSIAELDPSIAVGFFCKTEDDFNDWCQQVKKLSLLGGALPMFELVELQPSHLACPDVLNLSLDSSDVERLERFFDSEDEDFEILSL
PfHsp90 yeast 2 = growth inhibition of PfHsp90-expressing yeast, primary screen, antimalarial PfHsp90 inhibitor project, S. cerevisiae, BacTiter-Glo luminescence, single point, set 2 | 310,000 compounds, 0.32% hits | AID 504621, 2011 | inhibition, % at 9.4 µM | BacTiter-Glo ATP, 48 h; yeast lacking PDR1 and PDR3 efflux regulators;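 active = every replicate shows inhibition above about 80%, whatever the replicate mean, limit read from the data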
TIM10 inh = growth inhibitors of isogenic TIM10 control yeast, primary screen, counter-screen for tim10-1 yeast inhibitor project, luminescence, uHTS; inhibition, % at 10 µM; S. cerevisiae TIM10 strain growth, BacTiter-Glo luminescence, 24 h; AID 463195, 2010; 330,000 compounds, 1.4% hits;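 active = inhibition of 40% or more at the single tested concentration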;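 note: wild-type TIM10 isogenic control strain grown at permissive 25 °C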
tim10-1 confirm = growth inhibitors of tim10-1 mutant yeast, confirmation, single concentration, luminescence, S. cerevisiae; 7,400 compounds, 56% hits; inhibition, % at 20 µM; AID 463213, 2010; shares compounds with tim10-1 inh; S. cerevisiae tim10-1 ts strain growth, BacTiter-Glo, 24 h;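 active = inhibition of yeast growth at or above a set limit in either of two repeat tests at 20 µM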;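 note: tim10-1 mutant grown at permissive 25 °C to find synthetic lethal compounds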
TIM10 conf = growth inhibitors of wild-type TIM10 yeast, confirmation, counter-screen for tim10-1 synthetic lethality project, single concentration, luminescence, S. cerevisiae | shares compounds with TIM10 inh | S. cerevisiae tim10 strain growth, BacTiter-Glo luminescence, 24 h | inhibition, % at 10 µM | 4,600 compounds, 63% hits | AID 463215, 2010;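 active = inhibition of yeast growth at or above a set limit in either of two replicates at 10 µM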; note: this counterscreen used the strain with wild-type TIM10
Hits are given with their value; – = inactive; · = not tested or not shown. Only some compounds are listed: those with a hit (about 4.7% of all), similar ones and a draw of the others.

SMILES	tim10-1 inh	SKKanGAS inh	tim23-1 inh	ATG4B inh	PfHsp90 yeast 2	TIM10 inh	tim10-1 confirm	TIM10 conf
CCCc1cc(NCC2CCCO2)n2c(nc3ccccc32)c1C#N (stereo not given)	41	–	–	–	–	41	37	–
C=CCn1c(SCC(=O)Nc2ccc(O)cc2)nc2sc(C)c(C)c2c1=O	·	·	·	–	–	·	·	·
C=CCN1C(=O)/C(=C/c2ccc(N(C)C)cc2)S/C1=N\c1nnc(CC)s1	·	–	·	·	·	·	·	·
C=CCNc1nnc(SC2CC(=O)N(c3ccc(OC)cc3)C2=O)s1 (stereo not given)	67.2	–	–	–	–	40.2	61.0	45.8
COc1ccccc1/C=C/C=N/NC(=O)Cc1cccs1	–	–	–	–	–	–	·	·
Clc1ccccc1Cn1nnc2c(N3CCCC3)ncnc21	–	–	–	–	–	–	·	·
CN(C)S(=O)(=O)Oc1cccc(C(=O)Nc2ccc(Cl)c(Cl)c2)c1	57	–	–	–	–	49	44	65
CCC(NC(=S)NCc1ccccc1)C(=O)O (stereo not given)	–	–	–	–	–	–	·	·
CCN(C(=O)COC(=O)/C(=C/c1ccccc1)n1nnnc1C)C1CCCCC1	42.2	–	–	–	–	41.3	38.5	45.2
CC1CCc2c(sc(NC(=O)C3=COCCO3)c2C(N)=O)C1 (stereo not given)	–	·	–	–	–	–	·	·
S=C(NCc1cccs1)Nc1cccc(Cl)c1	45	–	–	–	·	47	34	43
Cc1[nH]c(=S)c(C#N)c(-c2ccccc2)c1C(=O)Nc1ccccc1	–	–	–	–	–	–	·	·
CCN(CC)C(=O)c1ccc2c(c1[N+](=O)[O-])C(=O)c1ccccc1C2=O	60.1	–	–	·	·	52.9	44.1	–
Cc1cccc(OCC(=O)Nc2ccc(S(=O)(=O)N3CCCC3)cc2)c1	44	–	–	–	–	45	37	47
Cn1c2ccccc2c2c(C(=O)N3CCN(c4ccccn4)CC3)cn(C3CCCC3)c(=O)c21	40	–	–	–	–	47	–	41
CN1C(C(=O)Nc2ccccn2)=C(O)c2sc(Cl)cc2S1(=O)=O	–	–	–	–	–	–	·	·
COc1ccc(/C(C)=N/NC(=S)NCCc2ccccc2)cc1	41	–	–	–	–	47	35	–
N#C/C(=C/C=C/c1ccccc1)C(=O)Nc1ccccc1	–	–	–	–	–	–	·	·
COc1ccccc1CN1CC(C(=O)NC2(c3ccccc3)CC2)CCC1=O (stereo not given)	–	–	–	–	–	–	·	·
COC(=O)CCS(=O)(=O)c1nc(-c2ccccc2)cc(C(F)(F)F)n1	–	–	–	–	–	45	·	31
COc1cc(/C=N/N(C)c2ccccc2)cc(Cl)c1O	48	–	–	–	–	40	–	–
Cc1nc2ccccn2c1C(=O)/C=C/c1ccc(F)cc1	49.5	–	–	–	·	40.1	36.7	43.0
Cc1cc(N/N=C/c2ccccc2O)nc(-c2ccccc2O)n1	50	60	–	–	–	41	32	–
CCOC(=O)CN1C=C(c2ccc3ccccc3n2)C(C[N+](=O)[O-])c2ccccc21 (stereo not given)	–	–	–	–	–	57	·	62
COc1ccc2c(c1OC)C(=O)OC2Nc1nc(-c2cc3cc(Br)ccc3oc2=O)cs1 (stereo not given)	49.2	–	–	–	–	58.5	60.5	71.3

Screening results from PubChem BioAssay.
